Laboratory results taken from the supplement of paper PMC10646978.
± gives the standard deviation.

Legend:
Settings in all cases: modulator concentration 10 µM
[1] = system: RAW-Dual (murine macrophage reporter line); test: NF-kB reporter (SEAP) activity fold change vs agonist alone; higher = enhanced NF-kB activity
Method in brief: (§1)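 Overnight stimulation with a PRR agonist followed pre-incubation for 1 hour at 37 °C with compound at 10 μM final. This was done in RAW-Dual murine macrophage reporter cells seeded at 50 000 per well in 384-well plates. NF-κB (SEAP, QUANTI-Blue absorbance at 620 nm) and IRF (Lucia luciferase, QUANTI-Luc luminescence) were read from the supernatant. Each reporter's fold change relative to the mean agonist-only control on the same plate was averaged over replicate plates.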

[2] = system: RAW-Dual (murine macrophage reporter line); test: IRF reporter (Lucia luciferase) activity fold change vs agonist alone; higher = enhanced IRF activity
Method in brief: as §1

[3] = system: RAW-Dual (murine macrophage reporter line); test: viability score (confluency relative to resting cells, overnight) (fraction); higher = more viable, active = viable (0.7 or more)
Method in brief: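 RAW-Dual macrophages in 384-well plates were incubated overnight with compound, final concentration 10 μM. Confluency images from IncuCyte were processed in IncuCyte software into two masks covering all imaged wells. The viability score is each well's confluency relative to resting cells, and a compound met the cutoff when both masks exceeded 70% of resting cells.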

[4] = agonist: CpG ODN 1826 0.5 ug/mL

Structure (SMILES) | NF-kB reporter [1, 4] | NF-kB reporter ([1]; agonist: LPS 0.1 ug/mL) | NF-kB reporter ([1]; agonist: MPLA […]) | IRF reporter ([2]; agonist: 3'3'-cGAMP 10 ug/mL) | IRF reporter ([2]; agonist: LPS 0.1 ug/mL) | IRF reporter ([2]; agonist: MPLA […]) | viability score [3]
CCn1c2ccccc2c2cc(CNCCc3ccc(OC)cc3)ccc21 | 0.369 ± 0.048 | 0.539 ± 0.068 | 1.24 ± 0.1 | 0.479 ± 0.11 | 0.556 ± 0.025 | 2.16 ± 0.28 | 0.0492 (inactive)
CCN(C=Nc1sc2c(c1C#N)CC(C)(C)NC2(C)C)CC | 0.759 ± 0.059 | 0.93 ± 0.054 | 0.901 ± 0.093 | 0.969 ± 0.044 | 1.24 ± 0.071 | 1.29 ± 0.22 | 0.992 (active)
NC(=NOC(=O)C(c1ccccc1)C1CCCC1)c1ccccn1 (configuration not stated) | 0.796 ± 0.062 | 0.857 ± 0.055 | 1.06 ± 0.1 | 0.613 ± 0.042 | 1.38 ± 0.083 | 1.62 ± 0.15 | 0.982 (active)
O=C(c1ccc(F)c(F)c1Nc1ccc(I)cc1F)N1CC(O)([C@@H]2CCCCN2)C1 | 0.155 ± 0.0087 | 0.0529 ± 0.0032 | 0.123 ± 0.012 | 0.871 ± 0.029 | 4.08 ± 0.27 | 1.81 ± 0.16 | 0.0873 (inactive)
Cc1c(C(=O)ON=C(N)c2ccncc2)cccc1[N+](=O)[O-] | 1.01 ± 0.08 | 0.996 ± 0.06 | 0.851 ± 0.069 | 0.421 ± 0.031 | 1.33 ± 0.099 | 1.23 ± 0.16 | 0.992 (active)
CN1CCN(c2c(F)cc3c(=O)c(C(=O)O)cn4c3c2OCN4C)CC1 | 1.2 ± 0.34 | 1.09 ± 0.093 | 0.971 ± 0.099 | 0.958 ± 0.039 | 1.26 ± 0.15 | 1.25 ± 0.12 | 0.995 (active)
COC(=O)C1C(O)CCC2CN3CCc4c([nH]c5ccccc45)C3CC21.Cl (configuration not stated) | 1.19 ± 0.28 | 0.917 ± 0.076 | 0.906 ± 0.058 | 0.92 ± 0.1 | 1.15 ± 0.25 | 1.23 ± 0.15 | 0.995 (active)
NS(=O)(=O)c1ccc(F)cc1 | 0.947 ± 0.076 | 1.04 ± 0.076 | 0.997 ± 0.11 | 0.977 ± 0.031 | 1.24 ± 0.2 | 1.23 ± 0.17 | 1.02 (active)
O=C(O)C=C(CC(=O)O)C(=O)O | 1.02 ± 0.084 | 1.05 ± 0.074 | 0.946 ± 0.021 | 0.996 ± 0.12 | 0.971 ± 0.038 | 0.983 ± 0.092 | 1 (active)
CC(C)NCC(O)COc1cccc2ccccc12 (configuration not stated) [Prestw-1075] | 1.02 ± 0.064 | 0.92 ± 0.11 | 1.05 ± 0.043 | 0.896 ± 0.032 | 0.929 ± 0.071 | 0.918 ± 0.09 | 0.985 (active)
CC1=C(C(=O)OCCN(Cc2ccccc2)c2ccccc2)C(c2cccc([N+](=O)[O-])c2)C(P2(=O)OCC(C)(C)CO2)=C(C)N1 (configuration not stated) | 0.86 ± 0.2 | 0.475 ± 0.024 | 0.543 ± 0.034 | 0.555 ± 0.028 | 0.917 ± 0.15 | 0.736 ± 0.074 | 1 (active)
CC(C)(C)N.CCCC(NC(C)C(=O)N1C(C(=O)O)CC2CCCCC21)C(=O)OCC (configuration not stated) | 0.927 ± 0.074 | 0.864 ± 0.15 | 0.947 ± 0.094 | 0.996 ± 0.036 | 1.21 ± 0.16 | 1.3 ± 0.18 | 1.02 (active)
Cc1cc(OCC(=O)Nc2ccc(Cl)c(C(F)(F)F)c2)ccc1Cl | 0.934 ± 0.079 | 0.942 ± 0.056 | 1.24 ± 0.11 | 1.02 ± 0.051 | 1.7 ± 0.1 | 1.83 ± 0.19 | 0.971 (active)
NC(=O)NCC(N)C(=O)O (configuration not stated) | 0.988 ± 0.082 | 1.02 ± 0.09 | 0.969 ± 0.022 | 0.959 ± 0.053 | 0.963 ± 0.12 | 1.02 ± 0.1 | 0.994 (active)
COc1ccc(C2SCc3cc(C)c(C)cc3CS2)cc1OC | 0.831 ± 0.11 | 0.826 ± 0.069 | 1.1 ± 0.1 | 0.965 ± 0.045 | 1.4 ± 0.087 | 1.64 ± 0.14 | 1.01 (active)
COS(=O)(=O)[O-].C[N+]1(C)CCC(=C(c2ccccc2)c2ccccc2)CC1 | 1.35 ± 0.061 | 1.09 ± 0.093 | 1.76 ± 0.32 | 0.849 ± 0.047 | 0.979 ± 0.15 | 0.823 ± 0.18 | 0.958 (active)
COc1ccc(NC(=O)c2nn(-c3ccc(F)cc3)cc2OC)cc1OC | 1.07 ± 0.12 | 1.14 ± 0.094 | 0.889 ± 0.04 | 0.976 ± 0.07 | 1.23 ± 0.12 | 1.13 ± 0.24 | 0.976 (active)
CCC(=O)Nc1ccc(NC(=O)c2ccc([N+](=O)[O-])cc2)cc1 | 0.982 ± 0.086 | 1.05 ± 0.072 | 0.991 ± 0.14 | 0.978 ± 0.054 | 1.43 ± 0.12 | 1.12 ± 0.075 | 1.01 (active)
CS(=O)(=O)N1CCCCC1C(=O)N(CC1CCCO1)c1nc2c(F)cccc2s1 (configuration not stated) | 0.814 ± 0.072 | 1.02 ± 0.1 | 0.773 ± 0.054 | 1.24 ± 0.078 | 1.19 ± 0.077 | 1.23 ± 0.16 | 0.966 (active)
CC(C)(C(=O)c1cccnc1)c1cccnc1 [Prestw-904] | 1.05 ± 0.092 | 0.894 ± 0.073 | 0.939 ± 0.057 | 0.995 ± 0.054 | 0.956 ± 0.12 | 0.901 ± 0.23 | 0.997 (active)
O=c1[nH]c(=O)n(C2CC(O)C(CO)O2)cc1F (configuration not stated) | 1.67 ± 0.13 | 0.714 ± 0.057 | 0.978 ± 0.1 | 0.321 ± 0.025 | 0.684 ± 0.14 | 0.545 ± 0.12 | 1.04 (active)
Cc1cc(NC(=O)c2ccoc2COc2ccccc2)no1 | 1.17 ± 0.063 | 1.08 ± 0.093 | 1.32 ± 0.071 | 1.21 ± 0.061 | 1.21 ± 0.23 | 1.46 ± 0.38 | 0.962 (active)
COc1cccc(CCNC(=O)CC2CSc3nc4c(c(=O)n32)CCCC4)c1 (configuration not stated) | 1.22 ± 0.069 | 1.07 ± 0.083 | 1.05 ± 0.096 | 0.886 ± 0.034 | 1.06 ± 0.052 | 1.13 ± 0.11 | 0.996 (active)
CC(C)Cc1ccc(C(C)C(=O)O)cc1.NCCCC[C@H](N)C(=O)O (configuration not stated) | 1.11 ± 0.26 | 0.97 ± 0.05 | 0.963 ± 0.064 | 0.903 ± 0.032 | 1.47 ± 0.16 | 1.41 ± 0.18 | 0.536 (inactive)
CC(=O)N1CCN(c2ccc(OCC3COC(Cn4ccnc4)(c4ccc(Cl)cc4Cl)O3)cc2)CC1 (configuration not stated) | 0.669 ± 0.058 | 1.1 ± 0.085 | 1.08 ± 0.023 | 1.07 ± 0.059 | 1.14 ± 0.12 | 1.18 ± 0.11 | 0.92 (active)
CCOc1ccccc1NC(=O)Nc1ccc2c(c1)CC(=O)N2CC | 1.17 ± 0.083 | 0.945 ± 0.092 | 0.998 ± 0.028 | 0.694 ± 0.037 | 0.844 ± 0.077 | 0.797 ± 0.089 | 0.998 (active)
